Yp Topo-I inh: Yersinia pestis topoisomerase I inhibitors, primary screen, biochemical, cleavage product accumulation, plate reader, single point | DNA topoisomerase I (Yersinia pestis CO92) | Y. pestis Topo-I cleavage product accumulation | activity, % at 10 µM | 360,000 compounds, 0.064% hits | AID 504884, 2011; in the data active = activity above about 50%, passing the limit was not always enough
Vc quorum ag-1: inducers of Vibrio cholerae quorum light production without autoinducers, primary screen, BH1578 luxS cqsA deficient, single point | V. cholerae BH1578 lux reporter, luminescence, 6 h | activation, % at 18.7 µM | 350,000 compounds, 0.16% hits | AID 588436, 2011; in the data active = activation mostly above about 9.7%, no sharp cut-off
TcdB inh: TcdB glycohydrolase inhibitors, primary screen, biochemical, single point, plate reader; 350,000 compounds, 0.24% hits; Toxin B (Clostridioides difficile), P18177; TcdB glycohydrolase enzymatic assay; inhibition, % at 9.99 µM; in the data active = inhibition above about 10%
FadD28 FP inh: inhibitors of FadD28 bisubstrate probe binding, primary screen, biochemical, fluorescence polarization, single point; AID 588549, 2011; Mycobacterium tuberculosis FadD28 fatty-acid-AMP ligase; inhibition, % at 12.5 µM; 360,000 compounds, 0.22% hits; in the data active = inhibition above about 8.5%, passing the limit was not always enough
BioA inh: M. tuberculosis BioA enzyme inhibitors, primary screen, biochemical, plate reader, single point, HTS. purified M. tuberculosis BioA enzyme. 7,8-diaminopelargonic acid synthase BioA (Mycobacterium tuberculosis). inhibition, % at 9.99 µM. AID 602481, 2012. 360,000 compounds, 0.096% hits; in the data active = inhibition above about 40%
Vc quorum ag-2: V. cholerae lux activation without autoinducers – BH1578 luxS cqsA deficient, cherry-pick, plate reader, dose response | V. cholerae BH1578 lux reporter, luminescence, 6 h | activation, % at 50 µM | 620 tested, under 10 active | shares compounds with Vc quorum ag-1; call rule not given here
The depositor's hits bear a star; i = inactive; u = inconclusive; x = no result shown. Sampled rows, rich in hits. Any-hit rate of the full collection: about 0.61%.

SMILES	Yp Topo-I inh	Vc quorum ag-1	TcdB inh	FadD28 FP inh	BioA inh	Vc quorum ag-2
COc1cc2c(cc1OC)C(c1ccc(C)cc1)NC(=O)C2 (stereo not given)	3	100*	-4	-5	0	1
C[C@@H]1CCCCO[C@H](CN(C)C(=O)CCC(F)(F)F)[C@H](C)CN([C@H](C)CO)C(=O)c2cc(NS(=O)(=O)c3ccccc3)ccc2O1	x	x	0	x	-1	x
COc1ccc2c(c1)CCC(C)N2S(=O)(=O)c1ccc(C2CNC(=O)C2)cc1 (stereo not given)	0	21	1	-1	x	0
CCN(CC(=O)Nc1ccccc1C(F)(F)F)C(=O)CN1C(=O)NC(C)(c2ccc3ccccc3c2)C1=O (stereo not given)	16	21*	3	-3	-1	0
O=[N+]([O-])c1ccc(S(=O)(=O)NCC(c2cccnc2)N2CCc3ccccc32)cc1 (stereo not given)	-10	14	0	-1	5	0
COc1ccc(-c2noc(CCC(=O)N3CCN(c4cccc(OC)c4)CC3)n2)cc1	32	-1	0	-1	1	x
CS(=O)(=O)N1CC(=O)N2[C@H](C1)[C@H](c1ccc(C#Cc3cccc(F)c3)cc1)[C@@H]2CO	x	x	1	x	x	x
CCCCNC(=O)Nc1ccccc1C(=O)NCCC	-1	0	x	0	-1	x
O=C(Nc1nccs1)C(NS(=O)(=O)c1ccc(Br)s1)c1ccccc1 (stereo not given)	-9	25*	x	-1	-2	0
CCOC(=O)c1sc2cc([N+](=O)[O-])cc(SCCO)c2c1N	16	23*	1	-5	x	0
O=C(CNC(=O)c1ccncc1)Nc1ccc(F)c(F)c1	3	12	0	-2	0	0
O=c1c2c3c(sc2ncn1Cc1ccc(F)cc1)CCC3	-1	25	x	-7	0	0
C[C@@H]1CN([C@H](C)CO)C(=O)c2cc(NC(=O)Cc3ccccc3)ccc2O[C@@H](C)CCCCO[C@H]1CN(C)C(=O)C1CCCCC1	x	x	1	x	0	x
Cc1cc(C(F)(F)F)c2c(N)c(C(=O)NC3CC3)sc2n1	-9	12	1	1	-4	1
CCOc1ccccc1NC(=O)NC(=O)N(C)S(C)(=O)=O	12	0	1	-2	-1	x
Cc1ccc2onc(CC(=O)O)c2c1	0	24	x	2	x	0
O=C(O)c1cccc(Nc2ncnc3c2cnn3-c2ccccc2)c1	-7	17*	x	-8	0	0
C[C@H](CO)N1C[C@H](C)[C@H](CN(C)S(=O)(=O)c2ccccc2)Oc2ccc(NS(=O)(=O)c3ccc(F)cc3)cc2C1=O	x	x	x	x	-4	x
O=C(CNC(=O)c1cccc(S(=O)(=O)N2CCc3ccccc32)c1)Nc1ccc(F)c(F)c1F	9	12	-2	-4	-2	5
C=CCN1C(=O)c2ccc(C(=O)N(CC)CC(=O)Nc3cc(Cl)ccc3C)cc2C1=O	9	15*	0	0	-1	0
Cc1cc(C(=O)OCC(=O)Nc2ccccc2F)c(C)o1	-3	57*	x	2	0	15
C[C@@H]1CCCCO[C@H](CN(C)Cc2ccc3c(c2)OCO3)[C@@H](C)CN([C@H](C)CO)C(=O)c2cc(NC(=O)Nc3ccc(F)cc3)ccc2O1	x	x	0	x	0	x
CN(C)c1ccc(NC(=O)C(=O)C2C(=O)Nc3ccccc32)cc1 (stereo not given)	4	-4	-1	1	-1	x
C[C@H](CO)N1C[C@H](C)[C@H](CN(C)C(=O)Nc2ccc(F)cc2)OCCCC[C@H](C)Oc2ccc(NC(=O)NC3CCCCC3)cc2C1=O	x	x	0	x	-1	x
COc1ccc2c3c(n(C)c2c1)[C@H](CO)N(C)CC31CN(C(=O)c2ccccc2F)C1	x	x	0	x	x	x
SMILES	Yp Topo-I inh	Vc quorum ag-1	TcdB inh	FadD28 FP inh	BioA inh	Vc quorum ag-2
CCCCCn1nc(C(=O)N(CC(C)C)c2c(N)n(CCCC)c(=O)[nH]c2=O)c2ccccc2c1=O	2	9	0	2	-3	0
CN(CC(=O)Nc1ccccc1Cl)C(=O)c1cccc(-n2cccc2)c1	-1	14	0	-2	0	0
CCCOC(=O)c1ccc(NC(=O)CCC(=O)OCC)cc1	2	12	x	1	2	0
O=C(CCC1CCCC1)N1CCN(S(=O)(=O)Cc2ccccc2)CC1	12	-3	x	-3	x	x
Cc1ccc(OCCCC(=O)N(C)CC(=O)Nc2ccccc2Cl)cc1	32	12	1	0	0	0
CCCN1[C@H](C(=O)NC2CCCC2)[C@@H](CO)[C@@H]2Cn3c(ccc(-c4cccnc4)c3=O)[C@@H]21	x	x	-2	x	x	x
COc1ccc2c3c([nH]c2c1)[C@H](CO)N(C(=O)CN(C)C)CC31CCN(CC2CCOCC2)CC1	x	x	0	x	x	x
COc1ccc(CNC(=O)CSc2nc3c(oc4ccccc43)c(=O)n2CC2CCCO2)cc1 (stereo not given)	-2	14	1	0	-3	0
FC(F)(F)c1nnc2sc(-c3cccs3)nn12	4	17*	x	0	0	4
CO[C@@H]1CN(C)C(=O)c2cc(NC(C)=O)ccc2OC[C@@H](C)N(C(=O)C2CCC2)C[C@@H]1C	x	x	0	x	-3	x
Cc1nnc(NC(=O)c2cccc(S(=O)(=O)N3CCc4ccccc43)c2)s1	-2	18	x	-2	-1	0
CCCNC(=O)N(C)C[C@H]1Oc2ncc(-c3ccccc3)cc2C(=O)N([C@@H](C)CO)C[C@@H]1C	x	x	1	x	-1	x
COc1ccc(-c2noc(CCC(=O)N3CCN(c4cccc(C(F)(F)F)c4)CC3)n2)cc1	-5	25*	x	-1	1	0
CCCNC(=O)Nc1ccc2c(c1)OC[C@@H](C)N(C(=O)C1CCCCC1)C[C@H](C)[C@@H](OC)CN(C)C2=O	x	x	1	x	-2	x
O=C(C[C@H]1C=C[C@@H](NC(=O)CN2CCOCC2)[C@@H](CO)O1)NCCc1ccccc1	x	x	1	x	-6	x
COc1cc([N+](=O)[O-])ccc1NC(=S)NNC(=O)c1ccc2c(c1)OCO2	-12	x	2	u	2	x
CCCNC(=O)Nc1ccc2c(c1)C(=O)N(C)C[C@@H](OC)[C@@H](C)CN[C@@H](C)CO2	x	x	0	x	-2	x
O=C(O)c1cn(-c2ccccc2)nc1-c1ccncc1	-8	2	x	-2	0	x
O=C(N/N=C/c1ccc(O)cc1)c1cc(-c2ccccc2)nc2ccccc12	-6	0	2	-1	-1	x
COc1cccc(-c2cn(CC[C@@H]3CC[C@H](NC(C)=O)[C@@H](CO)O3)nn2)c1	x	x	0	x	0	x
CCS(=O)(=O)N[C@@H]1C=C[C@@H](CC(=O)NCc2ccc(F)cc2)O[C@H]1CO	x	x	0	x	-1	x
COc1ccc(S(=O)(=O)N(C)C[C@H]2Oc3ccc(NC(=O)Nc4ccc(C(F)(F)F)cc4)cc3CC(=O)N([C@@H](C)CO)C[C@@H]2C)cc1	x	x	0	x	-1	x

Screens (PubChem BioAssay)
